Laboratory results taken from the supplement of paper PMC10849652.
The full data set covers some 8,800 targets. This sample favours those with a hit. About 0.5% of all pairs of compound and target were hits. Values without a mark were called inactive.

Columns and labels:
Assay in all cases: log2 fold change, soluble protein after heating vs DMSO (PISA); higher = thermal stabilisation; K562 lysate, 10 uM; active = over 0.2 and 3.5 SD of the protein, either way, in both replicates (recomputed)
nilotinib = compound: Cc1cn(-c2cc(NC(=O)c3ccc(C)c(Nc4nccc(-c5cccnc5)n4)c3)cc(C(F)(F)F)c2)cn1 [nilotinib]
Outline: (§1)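 Pellets of K562 cells were dounce-homogenised in PBS pH 7.4 with 1 mM MgCl2, and the crude extract was held at 1 mg/mL protein for a 30 min treatment with 10 μM compound. Aliquots were heated for 3 min over 48°C-58°C and pooled before NP-40 was added to 0.5% at 4°C. The supernatant from 21,000xg for 90 min was quantified by TMTpro 16plex LC-MS/MS with channel sums equalised. Values are reported from duplicates as log-two fold change in thermal stability relative to solvent controls.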

[1] = compound: Cc1nc(Nc2n[nH]c3c2CN(C(=O)N[C@H](CN(C)C)c2ccccc2)C3(C)C)c2sccc2n1
Outline: as §1

dasatinib = compound: Cc1nc(Nc2ncc(C(=O)Nc3c(C)cccc3Cl)s2)cc(N2CCN(CCO)CC2)n1 [dasatinib]
Outline: as §1

[2] = compound: Cc1ncc(-c2ccnc(Nc3ccc(S(C)(=O)=O)cc3)n2)n1C(C)C
Outline: as §1

[3] = compound: Cn1cc(-c2ccc3c(c2)CCN3C(=O)Cc2cccc(C(F)(F)F)c2)c2c(N)ncnc21
Outline: as §1

quisinostat = compound: Cn1cc(CNCC2CCN(c3ncc(C(=O)NO)cn3)CC2)c2ccccc21 [quisinostat]
Outline: as §1

tipifarnib = compound: Cn1cncc1[C@@](N)(c1ccc(Cl)cc1)c1ccc2c(c1)c(-c1cccc(Cl)c1)cc(=O)n2C [tipifarnib]
Outline: as §1

[4] = compound: NC(=O)Nc1cc(-c2cccc(F)c2)sc1C(=O)N[C@H]1CCCNC1
Outline: as §1

[5] = compound: NC(=O)c1cnc(N[C@@H]2CCCC[C@@H]2N)nc1Nc1cccc(-n2nccn2)c1
Outline: as §1

[6] = compound: NC1(c2ccc(-c3nc4ccn5c(=O)[nH]nc5c4cc3-c3ccccc3)cc2)CCC1
Outline: as §1

[7] = compound: NCC(=O)Nc1ccc(-n2nc(C(F)(F)F)cc2-c2ccc3c(ccc4ccccc43)c2)cc1
Outline: as §1

vorinostat = compound: O=C(CCCCCCC(=O)Nc1ccccc1)NO [vorinostat]
Outline: as §1

silmitasertib = compound: O=C(O)c1ccc2c(c1)nc(Nc1cccc(Cl)c1)c1ccncc12 [silmitasertib]
Outline: as §1

[8] = compound: O=C1NC(=O)C(c2cnc3ccccn23)=C1c1cn2c3c(cc(F)cc13)CN(C(=O)N1CCCCC1)CC2
Outline: as §1

entospletinib = compound: c1cn2cc(-c3ccc4cn[nH]c4c3)nc(Nc3ccc(N4CCOCC4)cc3)c2n1 [entospletinib]
Outline: as §1

Chain of UniProt Q99963 (Q99963 whole entry, looked up): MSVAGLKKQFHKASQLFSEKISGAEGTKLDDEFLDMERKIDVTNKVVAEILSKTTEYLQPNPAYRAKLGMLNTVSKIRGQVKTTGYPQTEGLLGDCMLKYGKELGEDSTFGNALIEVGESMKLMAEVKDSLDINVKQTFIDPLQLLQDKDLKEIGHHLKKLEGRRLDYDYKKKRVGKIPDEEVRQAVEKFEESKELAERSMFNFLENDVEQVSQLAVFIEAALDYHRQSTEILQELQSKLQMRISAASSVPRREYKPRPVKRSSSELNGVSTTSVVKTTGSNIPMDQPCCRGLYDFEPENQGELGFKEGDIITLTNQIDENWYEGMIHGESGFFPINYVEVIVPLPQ
Chain of UniProt Q6NXT6 (Q6NXT6 whole entry, looked up): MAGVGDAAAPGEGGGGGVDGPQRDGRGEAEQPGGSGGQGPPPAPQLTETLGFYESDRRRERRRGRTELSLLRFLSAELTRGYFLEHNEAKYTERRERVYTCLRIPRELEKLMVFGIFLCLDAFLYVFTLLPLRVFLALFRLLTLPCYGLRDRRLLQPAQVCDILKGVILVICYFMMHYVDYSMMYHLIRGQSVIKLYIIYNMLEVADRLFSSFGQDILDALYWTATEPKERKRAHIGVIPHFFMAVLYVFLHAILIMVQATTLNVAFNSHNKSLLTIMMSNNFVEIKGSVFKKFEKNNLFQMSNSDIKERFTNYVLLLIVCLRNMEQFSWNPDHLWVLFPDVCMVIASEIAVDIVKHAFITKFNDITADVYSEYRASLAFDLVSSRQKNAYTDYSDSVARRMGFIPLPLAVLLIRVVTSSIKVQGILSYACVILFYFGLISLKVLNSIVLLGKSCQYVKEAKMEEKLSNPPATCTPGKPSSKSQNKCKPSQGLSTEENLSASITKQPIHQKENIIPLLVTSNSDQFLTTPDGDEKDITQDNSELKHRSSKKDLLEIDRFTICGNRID
Chain of UniProt Q16594 (Q16594 whole entry, looked up): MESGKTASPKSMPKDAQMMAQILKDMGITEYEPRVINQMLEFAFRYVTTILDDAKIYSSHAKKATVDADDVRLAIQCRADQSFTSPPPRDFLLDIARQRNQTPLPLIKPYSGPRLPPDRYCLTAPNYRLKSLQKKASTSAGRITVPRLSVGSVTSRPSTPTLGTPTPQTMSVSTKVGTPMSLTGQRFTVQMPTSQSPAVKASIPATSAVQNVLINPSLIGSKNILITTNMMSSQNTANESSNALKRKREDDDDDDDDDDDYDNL
Chain of UniProt Q6P1M0 (Q6P1M0 whole entry, looked up): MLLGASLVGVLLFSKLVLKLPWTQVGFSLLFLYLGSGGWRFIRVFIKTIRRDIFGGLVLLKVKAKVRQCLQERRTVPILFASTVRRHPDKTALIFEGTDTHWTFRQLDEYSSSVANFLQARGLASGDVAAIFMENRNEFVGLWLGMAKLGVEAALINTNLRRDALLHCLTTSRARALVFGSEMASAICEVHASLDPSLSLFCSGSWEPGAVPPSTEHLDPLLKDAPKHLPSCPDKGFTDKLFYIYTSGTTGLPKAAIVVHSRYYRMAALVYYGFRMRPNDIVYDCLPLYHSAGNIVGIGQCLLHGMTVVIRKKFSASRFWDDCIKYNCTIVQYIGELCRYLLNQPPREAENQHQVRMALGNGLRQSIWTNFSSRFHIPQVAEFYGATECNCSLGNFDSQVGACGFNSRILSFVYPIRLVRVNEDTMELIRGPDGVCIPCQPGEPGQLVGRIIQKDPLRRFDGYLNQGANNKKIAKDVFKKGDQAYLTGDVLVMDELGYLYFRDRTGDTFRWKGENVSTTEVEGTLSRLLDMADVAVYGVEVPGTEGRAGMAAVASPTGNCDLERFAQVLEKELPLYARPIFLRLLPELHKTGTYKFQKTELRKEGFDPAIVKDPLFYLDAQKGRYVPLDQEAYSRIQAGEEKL
Chain of UniProt P52630 (P52630 whole entry, looked up): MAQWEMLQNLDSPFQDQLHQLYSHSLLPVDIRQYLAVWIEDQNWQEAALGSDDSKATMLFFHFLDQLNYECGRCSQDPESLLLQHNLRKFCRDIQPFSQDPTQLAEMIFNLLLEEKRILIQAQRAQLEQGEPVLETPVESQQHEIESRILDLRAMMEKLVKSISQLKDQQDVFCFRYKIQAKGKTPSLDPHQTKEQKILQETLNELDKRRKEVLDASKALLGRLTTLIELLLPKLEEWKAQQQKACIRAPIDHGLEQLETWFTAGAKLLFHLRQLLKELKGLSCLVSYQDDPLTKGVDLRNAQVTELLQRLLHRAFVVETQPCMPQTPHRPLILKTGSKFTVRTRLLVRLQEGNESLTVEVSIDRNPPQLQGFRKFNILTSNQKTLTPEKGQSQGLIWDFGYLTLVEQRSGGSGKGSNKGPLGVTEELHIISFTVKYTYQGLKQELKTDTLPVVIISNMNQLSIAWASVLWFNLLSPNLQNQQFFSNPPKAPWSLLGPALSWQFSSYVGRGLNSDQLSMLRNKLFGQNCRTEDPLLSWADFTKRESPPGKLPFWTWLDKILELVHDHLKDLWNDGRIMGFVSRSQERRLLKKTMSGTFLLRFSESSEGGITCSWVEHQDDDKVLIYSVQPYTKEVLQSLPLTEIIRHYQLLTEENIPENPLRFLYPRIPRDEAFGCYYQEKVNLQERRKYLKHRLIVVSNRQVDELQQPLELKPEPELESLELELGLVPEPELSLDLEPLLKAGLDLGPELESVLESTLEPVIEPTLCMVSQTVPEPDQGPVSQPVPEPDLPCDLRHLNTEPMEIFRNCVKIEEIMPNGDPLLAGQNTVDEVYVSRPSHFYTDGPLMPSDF
Chain of UniProt Q9BWW4 (Q9BWW4 whole entry, looked up): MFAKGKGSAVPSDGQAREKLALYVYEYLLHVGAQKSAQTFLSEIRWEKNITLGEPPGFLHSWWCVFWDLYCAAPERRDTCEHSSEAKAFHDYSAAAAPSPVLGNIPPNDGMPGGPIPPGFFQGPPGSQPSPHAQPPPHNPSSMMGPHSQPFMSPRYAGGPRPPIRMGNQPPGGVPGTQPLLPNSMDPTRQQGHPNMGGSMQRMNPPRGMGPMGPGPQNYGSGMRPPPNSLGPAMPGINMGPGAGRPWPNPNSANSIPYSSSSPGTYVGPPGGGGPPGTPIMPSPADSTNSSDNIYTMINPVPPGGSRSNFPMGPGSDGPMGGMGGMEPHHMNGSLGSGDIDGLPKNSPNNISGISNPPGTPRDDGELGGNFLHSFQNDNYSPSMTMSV
Chain of UniProt P31947 (P31947 whole entry, looked up): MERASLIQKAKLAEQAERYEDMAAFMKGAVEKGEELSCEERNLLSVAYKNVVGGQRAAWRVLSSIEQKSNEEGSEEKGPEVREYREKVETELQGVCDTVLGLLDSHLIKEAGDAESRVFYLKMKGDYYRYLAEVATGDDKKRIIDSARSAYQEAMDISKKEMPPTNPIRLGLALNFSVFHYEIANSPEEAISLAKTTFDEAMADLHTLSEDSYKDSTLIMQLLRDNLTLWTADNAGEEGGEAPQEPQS
Chain of UniProt Q13242 (Q13242 whole entry, looked up): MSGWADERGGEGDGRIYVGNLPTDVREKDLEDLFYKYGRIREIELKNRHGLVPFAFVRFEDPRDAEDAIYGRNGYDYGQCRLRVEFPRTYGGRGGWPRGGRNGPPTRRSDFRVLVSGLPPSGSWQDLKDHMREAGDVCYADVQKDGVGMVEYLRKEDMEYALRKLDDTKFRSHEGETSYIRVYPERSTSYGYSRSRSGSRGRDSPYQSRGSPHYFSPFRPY
Chain of UniProt Q9NYA1 (Q9NYA1 whole entry, looked up): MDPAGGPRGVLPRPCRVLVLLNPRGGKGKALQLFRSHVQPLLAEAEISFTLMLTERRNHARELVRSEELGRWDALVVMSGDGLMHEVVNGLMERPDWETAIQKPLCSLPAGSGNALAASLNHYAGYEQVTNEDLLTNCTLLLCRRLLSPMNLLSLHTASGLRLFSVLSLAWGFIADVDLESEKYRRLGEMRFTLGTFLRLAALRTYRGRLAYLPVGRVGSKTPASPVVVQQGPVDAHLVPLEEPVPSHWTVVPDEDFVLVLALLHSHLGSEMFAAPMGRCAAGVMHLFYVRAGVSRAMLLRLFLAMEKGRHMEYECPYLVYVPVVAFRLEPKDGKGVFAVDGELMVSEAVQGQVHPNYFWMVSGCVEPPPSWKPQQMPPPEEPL
Chain of UniProt Q14542 (Q14542 whole entry, looked up): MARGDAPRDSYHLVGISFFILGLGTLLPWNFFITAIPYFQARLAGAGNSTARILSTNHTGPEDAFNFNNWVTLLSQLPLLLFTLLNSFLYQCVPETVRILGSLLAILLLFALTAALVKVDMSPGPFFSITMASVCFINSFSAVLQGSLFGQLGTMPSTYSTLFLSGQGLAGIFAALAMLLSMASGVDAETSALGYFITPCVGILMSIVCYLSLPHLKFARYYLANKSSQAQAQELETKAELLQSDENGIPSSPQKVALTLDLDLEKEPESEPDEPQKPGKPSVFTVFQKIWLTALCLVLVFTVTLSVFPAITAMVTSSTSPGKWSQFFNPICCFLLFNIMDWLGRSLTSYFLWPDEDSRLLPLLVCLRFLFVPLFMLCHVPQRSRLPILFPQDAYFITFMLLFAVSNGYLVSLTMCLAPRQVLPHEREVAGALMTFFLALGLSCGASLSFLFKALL
Chain of UniProt Q01650 (Q01650 whole entry, looked up): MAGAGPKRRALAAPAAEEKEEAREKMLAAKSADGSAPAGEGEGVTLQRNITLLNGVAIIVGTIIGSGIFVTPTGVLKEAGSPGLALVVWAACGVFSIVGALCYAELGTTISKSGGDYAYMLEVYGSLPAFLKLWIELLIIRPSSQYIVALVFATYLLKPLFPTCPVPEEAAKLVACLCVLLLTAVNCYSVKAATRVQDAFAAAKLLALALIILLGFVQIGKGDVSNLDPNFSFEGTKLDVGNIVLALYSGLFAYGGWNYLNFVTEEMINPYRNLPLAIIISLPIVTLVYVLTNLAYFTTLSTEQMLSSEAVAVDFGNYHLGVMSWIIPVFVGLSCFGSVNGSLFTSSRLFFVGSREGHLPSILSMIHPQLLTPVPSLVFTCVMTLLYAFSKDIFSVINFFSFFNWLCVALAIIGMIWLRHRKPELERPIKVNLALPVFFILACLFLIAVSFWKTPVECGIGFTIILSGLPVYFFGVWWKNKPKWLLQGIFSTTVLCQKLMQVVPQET

| Target | log2 fold change (nilotinib) | log2 fold change [1] | log2 fold change (dasatinib) | log2 fold change [2] | log2 fold change [3] | log2 fold change (quisinostat) | log2 fold change (tipifarnib) | log2 fold change [4] | log2 fold change [5] | log2 fold change [6] | log2 fold change [7] | log2 fold change (vorinostat) | log2 fold change (silmitasertib) | log2 fold change [8] | log2 fold change (entospletinib) |
| --- | --- | --- | --- | --- | --- | --- | --- | --- | --- | --- | --- | --- | --- | --- | --- |
| SMARCAD1 isoform 2 (UniProt Q9H4L7) | -0.001 | -0.008 | -0.033 | -0.005 | -0.005 | -0.054 | -0.025 | 0.016 | 0.059 | -0.007 | -0.005 | -0.27 (active) | 0.012 | 0.014 | 0.013 |
| SSBP3 (UniProt Q9BWW4) | -0.005 | 0.061 | -0.015 | 0.014 | 0.016 | 0.018 | 0.028 | -0.035 | -0.029 | -0.097 | -0.085 | 0.061 | -0.005 | 0.088 | 0.009 |
| SKA2 (UniProt Q8WVK7) | -0.062 | 0.015 | 0.005 | 0.005 | 0.026 | 0.122 | -0.052 | -0.022 | 0.004 | -0.023 | 0.086 | -0.364 (active) | -0.035 | 0.067 | -0.028 |
| SRSF9 (UniProt Q13242) | 0.02 | 0.01 | -0.079 | 0.02 | -0.005 | 0.008 | 0.047 | -0.012 | 0.029 | -0.002 | -0.182 | -0.113 | 0.069 | -0.035 | 0.007 |
| STAT2 (UniProt P52630) | -0.017 | 0.006 | -0.024 | -0.086 | 0.025 | -0.117 | -0.024 | 0.054 | 0.016 | -0.016 | -0.018 | -0.254 (active) | 0.063 | -0.017 | 0.011 |
| SRM (UniProt P19623) | 0.026 | -0.009 | -0.008 | 0.009 | 0.012 | 0.009 | 0.014 | 0.041 | 0.017 | 0.045 | 0.009 | -0.029 | 0.008 | 0.052 | 0.001 |
| SMIM8 (UniProt Q96KF7) | 0.059 | -0.018 | 0.032 | 0.055 | -0.023 | 0.084 | -0.033 | -0.02 | -0.045 | -0.013 | -0.007 | 0.092 | -0.022 | -0.029 | -0.046 |
| SMC2 (UniProt O95347) | -0.017 | -0.005 | -0.036 | 0.007 | 0.025 | -0.023 | 0.024 | 0.034 | 0.017 | -0.003 | 0.014 | -0.308 (active) | 0.016 | -0.01 | 0.009 |
| SFN (UniProt P31947) | -0.036 | -0.007 | 0.088 | -0.007 | 0.008 | 0.077 | 0.052 | -0.048 | -0.023 | 0.035 | -0.001 | 0.107 | -0.032 | -0.026 | 0.045 |
| SH3GL3 isoform 3 (UniProt Q99963) | -0.075 | -0.113 | -0.067 | 0.096 | -0.007 | -0.033 | 0.029 | 0.075 | 0.024 | -0.011 | 0.108 | -0.091 | 0.028 | 0.01 | 0.01 |
| SLC27A4 (UniProt Q6P1M0) | -0.061 | 0.002 | 0.026 | -0.036 | 0.048 | -0.123 | 0.096 | 0.036 | -0.023 | 0.036 | -0.127 | -0.257 (active) | 0.016 | -0.002 | 0.07 |
| SLC29A2 (UniProt Q14542) | 0.083 | 0.095 | 0.029 | 0.058 | 0.037 | -0.242 | 0.048 | 0.088 | -0.037 | -0.021 | -0.045 | 0.139 | 0.117 | 0.031 | -0.06 |
| SLC40A1 (UniProt Q9NP59) | 0.009 | 0.131 | -0.077 | 0.015 | -0.02 | -0.079 | -0.118 | 0.167 | -0.035 | -0.185 | 0.005 | 0.046 | 0 | -0.016 | 0.022 |
| SNRNP40 (UniProt Q96DI7) | 0.018 | 0.03 | -0.007 | 0.019 | -0.004 | -0.027 | 0.012 | 0.013 | -0.012 | 0.002 | 0.01 | 0.233 | -0.012 | 0.022 | 0.03 |
| SNX6, A0A0A0MRI2 | -0.021 | 0.009 | 0.003 | 0.03 | 0.027 | -0.003 | 0.007 | -0.015 | 0.016 | 0.016 | -0.005 | -0.325 (active) | 0.018 | 0.015 | 0.003 |
| TARBP1 (UniProt Q13395) | -0.045 | 0.036 | -0.03 | -0.003 | 0.046 | -0.158 | 0.007 | 0.142 | 0.007 | -0.021 | -0.151 | -0.608 (active) | 0.097 | 0.017 | 0.028 |
| TAPT1 (UniProt Q6NXT6) | 0.009 | 0.012 | 0.013 | 0.03 | -0.118 | -0.053 | 0.017 | -0.032 | 0.011 | -0.001 | 0.023 | 0.09 | 0.007 | 0.023 | 0.001 |
| SLC7A5 (UniProt Q01650) | 0.022 | 0.008 | 0.055 | 0.014 | 0.008 | -0.106 | 0.003 | 0 | -0.029 | -0.003 | 0.034 | 0.109 | -0.04 | 0.013 | 0.03 |
| TAF9 (UniProt Q16594) | -0.043 | 0.049 | -0.017 | -0.003 | 0.021 | -0.055 | -0.029 | 0.013 | 0.084 | -0.024 | 0.002 | -0.099 | -0.011 | -0.003 | -0.017 |
| STK38 (UniProt Q15208) | -0.009 | 0.858 (active) | -0.003 | 0.078 | 0.064 | -0.14 | -0.029 | 0.563 (active) | 0.054 | 0.036 | 0.021 | -0.424 (active) | 0.16 | -0.029 | 0 |
| SPHK1 isoform 2 (UniProt Q9NYA1) | 0.03 | -0.034 | -0.007 | -0.071 | 0.025 | 0.084 | -0.058 | -0.028 | -0.005 | 0.052 | 0.091 | -0.408 | 0.089 | -0.167 | 0.032 |
